From the supplement of paper PMC10849652
Targets with a hit are over-represented here; the source holds about 7,900 in all. About 0.6% of all pairs of compound and target were hits.

Columns and labels:
Assay in all cases: log2 fold change, soluble protein after heating vs DMSO (PISA); higher = thermal stabilisation; K562 cells, 10 uM, 30 min; active = over 0.2 and 3.5 SD of the protein, either way, in both replicates (recomputed)
[1] = compound: C1=CC=C(C=C1)[C@H](COC2=CC3=C(C=C2)NC(=O)N3)NC(=O)C4=CC=CN(C4=O)CC5=CC(=C(C=C5)F)F
In short: (§1)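 Soluble protein was defined as the supernatant after 21,000xg for 90 min. It came from K562 cells at 2×10^6 cells/mL given 10 μM compound for 30 min, heated in aliquots for 3 min across 48°C-58°C, pooled, and extracted in PBS with 0.5% NP-40 at 4°C, and was quantified by TMTpro 16plex LC-MS/MS with equalised channel sums. Thermal stability against control samples, from duplicates, is reported as log2 fold change.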

[2] = compound: CC1=C(SC2=C1C(=N[C@H](C3=NN=C(N32)C)CC(=O)N)C4=CC=C(C=C4)Cl)C
In short: as §1

[3] = compound: CC1=C2C(=CC=C1)N=C(N(C2=O)C3=CC=CC=C3C)CN4C=NC5=C(N=CN=C54)N
In short: as §1

[4] = compound: Cc1sc2c(c1C)C(c1ccc(Cl)cc1)=N[C@@H](CC(=O)OC(C)(C)C)c1nnc(C)n1-2
In short: as §1

[5] = compound: c1ccc([C@@H]2C[C@H]2NC2CCNCC2)cc1
In short: as §1

Measured: log2 fold change

MRPS9 (UniProt P82933)
inactive: [1] -0.001 | [2] 0.008 | [3] -0.025 | [4] 0.034 | [5] 0.025

NOLC1 isoform 2 (UniProt Q14978)
UniProt Q14978, sequence (Q14978 whole entry, looked up): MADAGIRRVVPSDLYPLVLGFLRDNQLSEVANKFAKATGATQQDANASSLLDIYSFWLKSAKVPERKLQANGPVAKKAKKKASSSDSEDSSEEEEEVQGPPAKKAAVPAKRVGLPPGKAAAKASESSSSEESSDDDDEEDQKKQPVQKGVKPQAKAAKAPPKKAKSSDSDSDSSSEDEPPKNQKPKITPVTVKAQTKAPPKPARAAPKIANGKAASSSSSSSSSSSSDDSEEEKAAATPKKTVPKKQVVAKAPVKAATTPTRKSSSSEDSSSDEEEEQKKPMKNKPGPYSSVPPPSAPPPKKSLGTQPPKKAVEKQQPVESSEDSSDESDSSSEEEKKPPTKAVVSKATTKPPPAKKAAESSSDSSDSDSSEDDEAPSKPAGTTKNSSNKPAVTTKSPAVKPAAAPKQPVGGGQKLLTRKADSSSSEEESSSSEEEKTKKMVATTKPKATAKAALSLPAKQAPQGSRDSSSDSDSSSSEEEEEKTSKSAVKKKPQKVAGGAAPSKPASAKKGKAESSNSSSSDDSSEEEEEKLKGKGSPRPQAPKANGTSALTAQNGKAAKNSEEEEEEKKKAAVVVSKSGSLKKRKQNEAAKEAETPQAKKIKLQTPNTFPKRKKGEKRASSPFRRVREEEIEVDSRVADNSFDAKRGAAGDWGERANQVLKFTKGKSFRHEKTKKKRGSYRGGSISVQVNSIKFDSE
inactive: [1] 0 | [2] -0.029 | [3] 0.002 | [4] -0.012 | [5] 0.108

NOP56 (UniProt O00567)
UniProt O00567, sequence (O00567 whole entry, looked up): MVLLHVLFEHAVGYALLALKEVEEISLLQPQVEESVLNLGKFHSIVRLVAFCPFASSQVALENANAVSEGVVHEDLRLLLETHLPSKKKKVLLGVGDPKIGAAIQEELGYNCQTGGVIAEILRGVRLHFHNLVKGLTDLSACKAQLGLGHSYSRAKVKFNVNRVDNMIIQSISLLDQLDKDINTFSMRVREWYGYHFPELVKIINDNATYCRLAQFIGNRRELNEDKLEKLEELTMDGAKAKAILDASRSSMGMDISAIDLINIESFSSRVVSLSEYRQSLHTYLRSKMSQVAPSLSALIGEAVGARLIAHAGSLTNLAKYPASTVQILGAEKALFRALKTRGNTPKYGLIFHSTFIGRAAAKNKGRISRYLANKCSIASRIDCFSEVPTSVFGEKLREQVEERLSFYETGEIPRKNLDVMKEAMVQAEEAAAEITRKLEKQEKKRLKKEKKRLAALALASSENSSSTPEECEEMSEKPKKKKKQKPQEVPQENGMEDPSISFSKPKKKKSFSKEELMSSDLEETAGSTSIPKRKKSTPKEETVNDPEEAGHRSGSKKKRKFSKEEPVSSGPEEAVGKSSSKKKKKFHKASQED
inactive: [1] 0.045 | [2] -0.289 | [3] -0.281 | [4] 0.154 | [5] 0.024

NFATC3 (UniProt Q12968)
inactive: [1] -0.03 | [2] 0.081 | [3] 0.12 | [4] 0.16 | [5] 0.065

OXA1L (UniProt Q15070)
inactive: [1] 0.014 | [2] -0.01 | [3] 0.018 | [4] 0 | [5] 0.009

NDUFS4 (UniProt O43181)
UniProt O43181, sequence (O43181 whole entry, looked up): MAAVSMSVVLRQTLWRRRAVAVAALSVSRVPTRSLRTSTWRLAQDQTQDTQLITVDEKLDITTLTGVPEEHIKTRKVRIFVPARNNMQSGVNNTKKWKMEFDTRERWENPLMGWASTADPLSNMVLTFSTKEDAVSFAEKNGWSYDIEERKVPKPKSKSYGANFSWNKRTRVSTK
inactive: [1] 0.078 | [2] -0.04 | [3] -0.096 | [4] 0.093 | [5] 0.086

NMU (UniProt P48645)
UniProt P48645, sequence (P48645 whole entry, looked up): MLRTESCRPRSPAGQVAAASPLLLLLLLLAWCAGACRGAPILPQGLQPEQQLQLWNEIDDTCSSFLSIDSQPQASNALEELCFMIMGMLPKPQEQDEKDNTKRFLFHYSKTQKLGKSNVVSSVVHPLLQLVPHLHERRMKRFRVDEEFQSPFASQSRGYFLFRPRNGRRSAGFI
inactive: [1] -0.109 | [2] 0.008 | [3] -0.03 | [4] 0.066 | [5] -0.086

MOV10 (UniProt Q9HCE1)
inactive: [1] 0.067 | [2] -0.095 | [3] -0.095 | [4] 0.145 | [5] 0.057

MRPS17 (UniProt Q9Y2R5)
inactive: [1] -0.031 | [2] -0.044 | [3] -0.011 | [4] 0.06 | [5] -0.064

NOP2 isoform 4 (UniProt P46087)
inactive: [1] 0.184 | [2] -0.494 | [3] -0.694 | [4] 0.409 | [5] -0.009

MORC3 (UniProt Q14149)
inactive: [1] -0.043 | [2] 0.014 | [3] 0.132 | [4] 0.017 | [5] 0.062

MTHFD1, A0A384N5Y3
MTHFD1, A0A384N5Y3, sequence (A0A384N5Y3 whole entry, looked up): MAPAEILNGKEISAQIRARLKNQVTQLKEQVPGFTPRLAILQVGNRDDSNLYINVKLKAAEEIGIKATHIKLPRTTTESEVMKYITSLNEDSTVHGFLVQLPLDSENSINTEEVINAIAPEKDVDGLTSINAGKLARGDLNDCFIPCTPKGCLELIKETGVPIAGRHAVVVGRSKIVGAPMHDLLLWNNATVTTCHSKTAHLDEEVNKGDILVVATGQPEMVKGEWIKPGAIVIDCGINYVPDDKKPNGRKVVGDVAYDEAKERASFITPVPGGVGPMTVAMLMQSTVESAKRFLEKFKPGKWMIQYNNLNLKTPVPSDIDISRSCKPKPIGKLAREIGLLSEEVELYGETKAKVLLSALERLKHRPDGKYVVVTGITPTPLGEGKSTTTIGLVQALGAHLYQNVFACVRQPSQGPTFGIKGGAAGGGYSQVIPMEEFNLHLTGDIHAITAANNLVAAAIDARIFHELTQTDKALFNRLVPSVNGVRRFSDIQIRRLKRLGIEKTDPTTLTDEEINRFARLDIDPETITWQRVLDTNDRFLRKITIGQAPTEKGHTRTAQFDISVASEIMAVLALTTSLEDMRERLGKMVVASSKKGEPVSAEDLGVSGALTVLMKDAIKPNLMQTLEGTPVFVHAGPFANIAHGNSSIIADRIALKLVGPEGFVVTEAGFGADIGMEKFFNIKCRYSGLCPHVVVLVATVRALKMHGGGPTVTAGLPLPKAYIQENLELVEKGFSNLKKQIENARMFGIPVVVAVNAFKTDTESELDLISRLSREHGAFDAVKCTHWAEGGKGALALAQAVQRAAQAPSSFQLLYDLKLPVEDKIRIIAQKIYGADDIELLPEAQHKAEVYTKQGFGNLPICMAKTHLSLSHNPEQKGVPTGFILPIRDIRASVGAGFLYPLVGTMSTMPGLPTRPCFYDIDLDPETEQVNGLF
inactive: [1] -0.063 | [2] 0.138 | [3] -0.022 | [4] -0.002 | [5] -0.113

MSTO1 (UniProt Q9BUK6)
inactive: [1] -0.041 | [2] 0.046 | [3] 0.002 | [4] -0.005 | [5] -0.071

MITD1 (UniProt Q8WV92)
UniProt Q8WV92, sequence (Q8WV92 whole entry, looked up): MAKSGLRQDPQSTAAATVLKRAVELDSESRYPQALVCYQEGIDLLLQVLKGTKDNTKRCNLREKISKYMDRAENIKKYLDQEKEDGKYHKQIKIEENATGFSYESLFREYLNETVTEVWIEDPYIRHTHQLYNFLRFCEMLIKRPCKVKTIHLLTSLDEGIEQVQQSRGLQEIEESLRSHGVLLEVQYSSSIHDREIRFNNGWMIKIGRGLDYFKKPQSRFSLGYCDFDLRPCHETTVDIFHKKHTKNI
inactive: [1] -0.058 | [2] 0.022 | [3] -0.326 | [4] 0.045 | [5] 0.06

NA, A0A494C071
inactive: [1] -0.172 | [2] -0.016 | [3] 0.236 | [4] 0.07 | [5] 0.072

OGFOD1 (UniProt Q8N543)
inactive: [1] -0.02 | [2] 0.047 | [3] 0.041 | [4] -0.015 | [5] -0.007

NEDD4L (UniProt Q96PU5)
inactive: [1] 0.014 | [2] 0.038 | [3] 0.039 | [4] 0.054 | [5] 0.027

MRPS31 (UniProt Q92665)
inactive: [1] -0.042 | [2] 0.028 | [3] 0.021 | [4] 0.044 | [5] -0.031

MXRA7 (UniProt P84157)
UniProt P84157, sequence (P84157 whole entry, looked up): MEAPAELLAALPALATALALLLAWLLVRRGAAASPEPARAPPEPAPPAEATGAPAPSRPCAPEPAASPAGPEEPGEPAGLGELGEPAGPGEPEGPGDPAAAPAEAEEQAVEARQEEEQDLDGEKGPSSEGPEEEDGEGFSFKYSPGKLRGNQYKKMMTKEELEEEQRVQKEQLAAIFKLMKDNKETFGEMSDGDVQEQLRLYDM
inactive: [1] 0.008 | [2] 0.167 | [3] 0.293 | [4] 0.002 | [5] 0.024

MTMR14 (UniProt Q8NCE2)
UniProt Q8NCE2, sequence (Q8NCE2 whole entry, looked up): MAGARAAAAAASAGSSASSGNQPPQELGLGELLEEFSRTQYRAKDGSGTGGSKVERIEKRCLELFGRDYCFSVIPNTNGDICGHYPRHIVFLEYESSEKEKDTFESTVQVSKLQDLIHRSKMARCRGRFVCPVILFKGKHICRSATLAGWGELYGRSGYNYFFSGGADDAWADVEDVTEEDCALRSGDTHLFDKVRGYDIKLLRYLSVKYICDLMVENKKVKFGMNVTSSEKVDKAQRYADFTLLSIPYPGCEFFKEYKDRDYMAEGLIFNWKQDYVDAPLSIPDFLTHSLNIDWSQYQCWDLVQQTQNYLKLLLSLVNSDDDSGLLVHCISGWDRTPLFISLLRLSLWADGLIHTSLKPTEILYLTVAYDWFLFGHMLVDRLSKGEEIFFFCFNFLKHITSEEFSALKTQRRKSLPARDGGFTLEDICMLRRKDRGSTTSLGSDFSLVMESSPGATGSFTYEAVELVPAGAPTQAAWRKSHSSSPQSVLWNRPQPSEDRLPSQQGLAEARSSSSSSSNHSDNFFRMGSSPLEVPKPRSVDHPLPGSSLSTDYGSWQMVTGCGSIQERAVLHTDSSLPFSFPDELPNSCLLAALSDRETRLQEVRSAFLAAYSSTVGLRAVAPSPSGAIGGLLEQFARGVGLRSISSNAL
inactive: [1] 0.03 | [2] 0.047 | [3] 0.156 | [4] -0.011 | [5] 0.069

NKAP (UniProt Q8N5F7)
UniProt Q8N5F7, sequence (Q8N5F7 whole entry, looked up): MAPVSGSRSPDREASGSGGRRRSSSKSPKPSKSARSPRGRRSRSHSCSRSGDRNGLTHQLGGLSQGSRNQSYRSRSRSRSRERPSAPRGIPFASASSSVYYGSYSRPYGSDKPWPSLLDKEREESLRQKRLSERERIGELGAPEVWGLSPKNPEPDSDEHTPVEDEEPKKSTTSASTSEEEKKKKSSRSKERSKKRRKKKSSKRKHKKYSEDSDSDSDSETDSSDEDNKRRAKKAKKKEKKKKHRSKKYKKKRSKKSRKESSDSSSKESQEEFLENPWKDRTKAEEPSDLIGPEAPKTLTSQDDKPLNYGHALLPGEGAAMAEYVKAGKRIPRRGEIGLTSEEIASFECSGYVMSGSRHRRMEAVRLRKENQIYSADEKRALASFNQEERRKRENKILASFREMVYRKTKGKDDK
inactive: [1] -0.013 | [2] 0.148 | [3] 0.049 | [4] 0.078 | [5] 0.171

NASP (UniProt P49321)
UniProt P49321, sequence (P49321 whole entry, looked up): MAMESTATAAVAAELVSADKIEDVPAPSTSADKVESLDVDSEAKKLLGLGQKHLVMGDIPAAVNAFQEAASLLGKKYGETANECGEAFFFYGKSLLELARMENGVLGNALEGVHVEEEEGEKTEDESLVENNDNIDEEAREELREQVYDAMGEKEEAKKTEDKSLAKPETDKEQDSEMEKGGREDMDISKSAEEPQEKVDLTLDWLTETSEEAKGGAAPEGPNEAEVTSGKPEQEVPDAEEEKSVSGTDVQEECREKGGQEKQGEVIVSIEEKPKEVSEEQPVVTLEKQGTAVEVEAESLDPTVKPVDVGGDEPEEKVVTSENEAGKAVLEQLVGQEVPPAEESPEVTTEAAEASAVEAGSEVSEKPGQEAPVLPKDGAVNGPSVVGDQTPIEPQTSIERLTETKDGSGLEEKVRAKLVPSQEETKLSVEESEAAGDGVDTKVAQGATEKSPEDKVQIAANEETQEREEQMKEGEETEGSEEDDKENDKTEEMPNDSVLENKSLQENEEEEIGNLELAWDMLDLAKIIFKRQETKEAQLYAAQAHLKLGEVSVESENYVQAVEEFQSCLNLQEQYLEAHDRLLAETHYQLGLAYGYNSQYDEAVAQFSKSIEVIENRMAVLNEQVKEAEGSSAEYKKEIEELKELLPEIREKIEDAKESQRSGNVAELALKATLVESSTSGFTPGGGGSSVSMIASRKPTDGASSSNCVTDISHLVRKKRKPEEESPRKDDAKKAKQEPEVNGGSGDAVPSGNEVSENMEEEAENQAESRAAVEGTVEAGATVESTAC
inactive: [1] -0.009 | [2] 0.049 | [3] 0.054 | [4] -0.022 | [5] 0.013
